Source: PubChem BioAssay (National Center for Advancing Translational Sciences (NCATS))
Hits are enriched below; roughly 2.9% of the tested compounds scored in any of these assays.
DRD3 antagonist: blocks the human D3 dopamine receptor; hit rate 2.5% among 360,000; D3R cells, DiscoveRx beta-arrestin luminescence, antagonist mode; hits give low values; max response, negative = inhibition, %; P35462; in the data active means max response below about -50%; inconclusive means no clear call, values can overlap the other calls; further: on the % scale 0 is the no-effect control and ±100 the full control effect
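Cells expressing the human receptor were seeded at 1500 cells/well, incubated overnight at 37 degrees C in 5% CO2, then exposed to library compounds with dopamine controls for 90 minutes at 37 degrees C before luminescent detection.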
TRPML1 inh: human mucolipin-1 channel inhibition; activity change, negative = inhibition, % (test concentration not listed); TRPML1-inducible cells, Ca2+ dye fluorescence, FDSS; hits give low values; inhibition of EC80 agonist-evoked calcium signal; hit rate 0.02% among 390,000; in the data active means activity change below about -50%; inconclusive means between about -30% and that limit;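 further: stimulus is agonist 54-4 at its EC80 concentration; on the % scale 0 is the no-effect control and ±100 the full control effect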
Target sequence (Q9GZU1 whole entry, looked up): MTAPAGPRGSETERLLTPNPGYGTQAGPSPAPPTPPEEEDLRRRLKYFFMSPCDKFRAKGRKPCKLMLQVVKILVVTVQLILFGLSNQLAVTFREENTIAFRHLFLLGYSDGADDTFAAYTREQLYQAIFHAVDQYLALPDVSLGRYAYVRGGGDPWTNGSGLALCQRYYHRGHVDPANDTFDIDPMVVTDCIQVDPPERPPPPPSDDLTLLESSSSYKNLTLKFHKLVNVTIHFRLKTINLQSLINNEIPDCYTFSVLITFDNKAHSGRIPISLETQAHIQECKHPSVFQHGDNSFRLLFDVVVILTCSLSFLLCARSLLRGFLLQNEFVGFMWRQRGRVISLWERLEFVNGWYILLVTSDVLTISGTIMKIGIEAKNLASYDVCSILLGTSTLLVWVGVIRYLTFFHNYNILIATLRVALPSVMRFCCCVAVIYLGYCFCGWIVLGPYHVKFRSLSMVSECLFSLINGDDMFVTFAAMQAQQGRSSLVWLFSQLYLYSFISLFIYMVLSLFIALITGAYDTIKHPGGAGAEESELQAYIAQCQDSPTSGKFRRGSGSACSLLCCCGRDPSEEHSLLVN
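TRPML1-DL cells, Tet-induced overnight (~16 h, 37 °C) at 1,500 cells/well, were loaded with Ca8 no-wash dye plus quencher for 45-90 min at room temperature. Compounds were pinned during FDSS kinetic reading; agonist 54-4 at EC80 (4 uM final) then added.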
TRPML1 agonist: human mucolipin-1 channel agonism; hit rate 0.12% among 410,000; AID 624414; TRPML1-expressing cells, Ca2+ dye fluorescence, FDSS; Q9GZU1; activation, % (test concentration not listed); in the data active means activation above about 50%; inconclusive means mostly about 30% to 49%; further: 0% is about no effect
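Kinetic FDSS Ca2+ read in Tet-induced TRPML1-DL cells (ABD Ca8 dye plus quencher, 45-90 min RT loading): baseline, then compound, then 110 s agonist window; EC80 agonist 54-4 at 4uM final added afterwards for a 110 s antagonist window.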
DRD3 agonist: agonists of human D3 dopamine receptor; P35462; D3R DiscoveRx beta-arrestin cells, luminescence, 90 min; max activation, %; hit rate 0.58% among 410,000; in the data active means max activation above about 30%; further: 0% is about no effect
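Agonist-mode cell screen: cells plated at 1500/well and incubated overnight at 37 °C, then exposed to library compounds for 90 min at 37 °C. Detection reagent was added for 30–60 min at room temperature, and luminescence was read.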
* hit, by the source's call; ? = inconclusive; / = not tested or not shown.

SMILES	DRD3 antagonist	TRPML1 inh	TRPML1 agonist	DRD3 agonist
Cc1cc(C(=O)COC(=O)c2ccc(Br)o2)c(C)n1C	-10	-10	-1	-2
O=C(CSc1nnc(-c2ccco2)o1)NC(=O)Cc1ccccc1	-15	-10	0	-6
C[C@H](CO)N1C[C@H](C)[C@@H](CN(C)C(=O)Nc2ccc(C(F)(F)F)cc2)Oc2c(cccc2N(C)C)C1=O	-130*	9	0	-75
CCn1c(=O)c(C(=O)NCCN2CCCCC2)c(O)c2ccccc21	-93*	0	0	-12
CCOC(=O)C(=CNc1cccc(C)c1C)C(=O)OCC	40	24	4	39*
Cc1c(C(=O)N2CCCCCC2)oc2ccccc12	26	-2	3	-9
CCC(=O)NC1=C(NC(C)c2ccccc2)C(=O)c2ccccc2C1=O (stereo not given)	-16	11	0	1
CCOC1=C2[C@H](c3ccccc3)N(S(=O)(=O)c3ccc(C)cc3)[C@H](C(C)C)[C@H]2n2c(=O)n(-c3ccccc3)c(=O)n2C1	-55*	-15	0	-11
COc1ccc(/C=N/OCC(=O)Nn2c(C)nc3ccccc3c2=O)cc1	8	15	0	33*
Nc1nc(-c2ccco2)c(-c2ccco2)s1	-58*	-15	0	-12
COc1ccc(-c2nc(N3CCN(S(=O)(=O)c4ccccc4)CC3)c3ccccc3n2)cc1	/	17	0	/
COc1ccc(CCn2c3c(c(=O)[nH]c2=S)CN(c2ccccc2)CN3)cc1OC	/	/	-1	/
COc1ccc(CCC(C)NCc2ccccc2OC)cc1 (stereo not given)	-27	-1	0	-12
O=C(C[n+]1cccc(Br)c1)c1ccc(F)cc1	/	/	0	/
COc1ccc(OC)c(NC(=O)c2c(NCc3ccc(OC)c(OC)c3)sc3c2CCC(C)C3)c1 (stereo not given)	/	7	0	-6
O=[N+]([O-])c1ccc(N=NN(CCO)CCO)cc1	-4	1	1	-2
CCc1ccc(S(=O)(=O)NC(=S)NC2CCCCC2)cc1	-67*	-16	0	-5
CC(=O)c1cccc(NC(=O)c2cccc(NC(=O)c3ccco3)c2)c1	8	-16	0	-12
OCCN1CCN(C2CCC(c3ccc(F)cc3)c3ccc(F)cc32)CC1 (stereo not given)	-63*	2	1	-21
COc1ccc(CCn2c(C)cc(C(=O)CSc3nc(N)cc(=O)[nH]3)c2C)cc1	58	-10	1	35*
CCCNC(=O)Cn1c(SCc2ccccc2C)nc2ccncc21	/	/	-1	/
O=C(O)Cc1cccc(-c2cc(CCCCCCc3ccc(O[C@H]4O[C@H](CO)[C@@H](O)[C@H](O)[C@@H]4O)c(-c4cccc(CC(=O)O)c4)c3)ccc2O[C@H]2O[C@H](CO)[C@@H](O)[C@H](O)[C@@H]2O)c1	/	/	/	-18
CCOC(=O)c1c(Nc2ccc(OC)cc2)nnc(-c2ccccc2)c1-c1ccccc1	/	7	3	15
COc1ccc(CCNC(=O)c2ccc3c(c2)N(Cc2ccccc2C)C(=O)c2ccccc2S3)cc1OC	/	25	1	-1
Cc1ccc(N(CC(=O)N2CCN(c3cccc(C)c3C)CC2)S(=O)(=O)c2c(C)nn(C)c2C)cc1	/	21	2	-2
SMILES	DRD3 antagonist	TRPML1 inh	TRPML1 agonist	DRD3 agonist
CCCCN(C(=O)c1ccccc1Cl)C(CC(C)C)c1nc2ccccc2[nH]1 (stereo not given)	8	/	0	48*
COc1cc2c(cc1OC)C(COc1ccc(F)cc1)N(C(=O)c1cccc(F)c1)CC2 (stereo not given)	/	-1	2	7
Cc1occc1-c1nnc(SCC(=O)Nc2nc3ccccc3s2)o1	-103*	5	0	24
CN(C)c1ccc(N=Cc2cccc3ccccc23)cc1	/	/	0	/
CC1Cc2ccccc2N1C(=O)CSc1nnc2c(n1)[nH]c1ccc(F)cc12 (stereo not given)	-68*	6	3	-3
Cc1ccnc2ccc(Br)cc12	/	/	-1	/
CC(=O)N1CCN(c2cc(N3CCCC3)c(F)cc2[N+](=O)[O-])CC1	-8	7	1	-20
O=C(C1CC(c2ccccc2O)=NO1)N1CCc2ccccc2C1 (stereo not given)	-95*	-9	0	-2
CN(C)c1ccc(/C=C2\C=Cc3ccccc32)cc1F	/	/	0	/
CCCn1c2ccccc2c2cnn(CC(=O)Nc3ccccc3OC)c(=O)c21	/	-1	3	9
Brc1cccc(OCCCCN2CCCCC2)c1	-92*	-3	0	-29
Cc1ccccc1C(=O)N1[C@@H](C(C)C)COc2cc(Br)ccc2S1(=O)=O	15	66	0	35*
CN(C)c1ccc(/C=C(\C#N)c2nc3ccccc3c(=O)[nH]2)cc1	/	-5	4	-11
O=C(CCN1CCN(c2ccccc2F)CC1)Nc1ccc2c(c1)OCO2	314	3	0	40*
CCCCCCCCN1C(=O)[C@H](CC(=O)NCCCOCCCC)C[C@@]2(C(=O)OC)CCCCC=C12	3	/	0	87*
CC1CC(C)CN(CCOc2ccc(Cl)cc2Cl)C1 (stereo not given)	-97*	-10	-1	-2
O=C(O)CCN1C(=O)CC(N2C(=O)/C(=C/c3ccc(Cl)cc3)SC2=S)C1=O (stereo not given)	0	6	0	31*
O=c1cc(C(F)(F)F)c2sc(N3CCCCC3)nc2[nH]1	-57*	5	-1	2
O=C(CN1CCN(Cc2ccccc2)CC1)c1c[nH]c2ccccc12	-54*	-12	-1	-12
COc1cc(C(=O)OCCCc2cc3ccccc3c(=O)o2)cc(OC)c1OC	4	1	-1	18
COc1cc(-c2nc3cnccn3c2Nc2ccc(C(C)C)cc2)ccc1O	50	1	2	20
CSCCC(NS(=O)(=O)c1ccccc1)C(=O)OCc1cc(=O)oc2cc(O)ccc12 (stereo not given)	-52*	-2	1	-1
CCN(CC)CCn1c(NCc2cccc(OC)c2)nc2ccccc21	-86*	14	-1	-7
CN1CCc2c(sc(NC(=O)CSc3ccc(F)cc3)c2-c2nc3ccccc3s2)C1	/	-13	66*	-21
Clc1ccc(-c2nnc(-c3ccco3)o2)cc1	-16	-9	0	2
SMILES	DRD3 antagonist	TRPML1 inh	TRPML1 agonist	DRD3 agonist
Cc1cn2c(=O)cc(COc3ccccc3NC(=O)c3ccc(C(C)(C)C)cc3)nc2s1	/	-16	-1	-10
CC(C)Cn1c(/C=N/Nc2nc3ccccc3[nH]2)nc2ccccc21	-71*	-3	0	-1
CC1Cc2ccccc2N1C(=O)CN1CCc2ccccc2C1 (stereo not given)	-4	-23	0	-17
c1ccc2c(CCC3CCNCC3)c[nH]c2c1	/	/	/	-19
O=C(C[n+]1ccc2ccccc2c1)c1ccc2ccc3ccccc3c2c1	-78*	/	0	-15
Cc1ccc(-n2nnc3c(sc4nc(C)c(C)cc43)c2=O)cc1Cl	/	-8	0	-3
CCOc1ccccc1-c1nc(-c2ccc(NC(=O)c3ccc(Br)o3)cc2)no1	21	1	0	57*
O=C1C=C(NCc2ccccc2)CCC1	11	10	0	10
Fc1ccc(NC(=S)N2CCCN(c3ccc(C(F)(F)F)cn3)CC2)c(F)c1	23	8	2	1
O=S(=O)(c1ccc(F)cc1)N1CCN(c2nc(-c3ccc(F)cc3)nc3cc(Cl)ccc23)CC1	/	19	1	/
